Assay results: PubChem BioAssay (NCATS)
Results filed as inconclusive are left out. The source made the active and inactive calls. Calls come from the whole dose curve; as a rule, active = well fitted curve in the direction sought with a large enough effect; inconclusive = small, poorly fitted or top-dose-only effect, or another doubt; inactive = no such curve, though single readings can be large; an effect the other way counts as inactive or inconclusive.

Experiments:
NIH3T3 = experiment: qHTS assay to identify novel small-molecules to repurpose for Merkel cell carcinoma treatment (AID 1296009); conditions: MCC and control cell lines, CellTiter-Glo viability, 72 h; at 44.8 µM (top of the series) unless noted; note: nearly all actives have a fitted effect of over 60% in size
Method in brief: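 After compound transfer in DMSO, plates were kept 72 hr at 37 degree celsius. Luminescent ATP signal from CellTiter-Glo served as viability measure, normalized against DMSO and no-cell controls.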

C33A = experiment: Primary qHTS to identify gynecologic anti-cancer compounds using libraries of approved drugs and bioactive compounds (AID 1345084); conditions: Gynecologic cancer cell panel viability, ATPlite luminescence, 48 h; series mostly up to 57.5 µM; note: % is set by controls: 0 for no effect and ±100 for the full control effect; nearly all actives have a fitted effect of over 55% in size
Method in brief: (§1)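 ATP-based viability (ATPlite), 1,000 cells/well, 16 h pre-incubation, 48 h compound at 37 C, 5% CO2, 15 min RT before read.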

CAOV3 = experiment: as above; conditions: Gynecologic cancer cell panel viability, ATPlite luminescence, 48 h; series mostly up to 57.5 µM
Method in brief: as §1

CASKI = experiment: as above; conditions: Gynecologic cancer cell panel viability, ATPlite luminescence, 48 h; series mostly up to 57.5 µM
Method in brief: as §1

Es-2 = experiment: as above; conditions: Gynecologic cancer cell panel viability, ATPlite luminescence, 48 h; series mostly up to 57.5 µM
Method in brief: as §1

HeLa = experiment: as above; conditions: Gynecologic cancer cell panel viability, ATPlite luminescence, 48 h; series mostly up to 57.5 µM
Method in brief: as §1

Hek293T = experiment: as above; conditions: Gynecologic cancer cell panel viability, ATPlite luminescence, 48 h, control line for the selectivity index; series mostly up to 57.5 µM
Method in brief: as §1

JEG-3 = experiment: as above; conditions: Gynecologic cancer cell panel viability, ATPlite luminescence, 48 h; series mostly up to 57.5 µM
Method in brief: as §1

OV90 = experiment: as above; conditions: Gynecologic cancer cell panel viability, ATPlite luminescence, 48 h; series mostly up to 57.5 µM
Method in brief: as §1

PA-1 = experiment: as above; conditions: Gynecologic cancer cell panel viability, ATPlite luminescence, 48 h; series mostly up to 57.5 µM
Method in brief: as §1

SKOV3 = experiment: as above; conditions: Gynecologic cancer cell panel viability, ATPlite luminescence, 48 h; series mostly up to 57.5 µM
Method in brief: as §1

Tov-21-G = experiment: as above; conditions: Gynecologic cancer cell panel viability, ATPlite luminescence, 48 h; series mostly up to 57.5 µM
Method in brief: as §1

Tov112D = experiment: as above; conditions: Gynecologic cancer cell panel viability, ATPlite luminescence, 48 h; series mostly up to 57.5 µM
Method in brief: as §1

NCc1c[nH]c(=S)n1C1CCc2c(F)cc(F)cc2C1 (stereo unspecified)
inactive: outcome (NIH3T3) | Potency (C33A) | Potency (CAOV3) | Potency (CASKI) | Potency (Es-2) | Potency (HeLa) | Potency (Hek293T) | Potency (JEG-3) | Potency (OV90) | Potency (PA-1) | Potency (SKOV3) | Potency (Tov-21-G) | Potency (Tov112D)

CC1=CCC2C(C)(CO)CCCC2(CO)C1CO (stereo unspecified)
inactive: outcome (NIH3T3) | Potency (C33A) | Potency (CAOV3) | Potency (CASKI) | Potency (Es-2) | Potency (HeLa) | Potency (Hek293T) | Potency (JEG-3) | Potency (OV90) | Potency (PA-1) | Potency (SKOV3) | Potency (Tov-21-G) | Potency (Tov112D)

COc1ccc(C(O[C@@H]2O[C@H](CO)[C@@H](O)[C@H](O)[C@H]2O)C(CO)Oc2ccc(/C=C/CO)cc2OC)cc1O (stereo partly specified)
inactive: outcome (NIH3T3) inactive [at 17.4 µM] | Potency (C33A) | Potency (CAOV3) | Potency (CASKI) | Potency (Es-2) | Potency (HeLa) | Potency (Hek293T) | Potency (JEG-3) | Potency (OV90) | Potency (PA-1) | Potency (SKOV3) | Potency (Tov-21-G) | Potency (Tov112D)

C=C(C)[C@@H](C)[C@H]1O[C@]23C[C@]4(CO2)C(CCC2[C@@]5(C)CC[C@H](O[C@@H]6OC[C@H](O)[C@H](O[C@@H]7O[C@H](CO)[C@@H](O)[C@H](O)[C@H]7O)[C@H]6O[C@@H]6O[C@@H](CO)[C@H](O)[C@H]6O)C(C)(C)C5CC[C@]24C)C3[C@@](C)(O)[C@@H]1OC(C)=O (stereo partly specified)
inactive: outcome (NIH3T3) inactive [at 9.27 µM] | activity change, negative = cytotoxicity (C33A) 0.663% [at 11.6 µM] | activity change, negative = cytotoxicity (CAOV3) 12.4% [at 11.6 µM] | activity change, negative = cytotoxicity (CASKI) -5.16% [at 11.6 µM] | activity change, negative = cytotoxicity (Es-2) 4.13% [at 11.6 µM] | activity change, negative = cytotoxicity (HeLa) -18.1% [at 11.6 µM] | activity change, negative = cytotoxicity (Hek293T) -2.35% [at 11.6 µM] | activity change, negative = cytotoxicity (JEG-3) 10.2% [at 11.6 µM] | activity change, negative = cytotoxicity (OV90) 2.63% [at 11.6 µM] | activity change, negative = cytotoxicity (PA-1) 20.8% [at 11.6 µM] | activity change, negative = cytotoxicity (SKOV3) 6.78% [at 11.6 µM] | activity change, negative = cytotoxicity (Tov-21-G) 0.172% [at 11.6 µM] | activity change, negative = cytotoxicity (Tov112D) 3.31% [at 11.6 µM]

CC(=O)OC[C@]1(O)[C@H]2[C@H](OC(=O)CC(C)C)OC=C(CO[C@@H]3O[C@H](CO)[C@@H](O)[C@H](O)[C@H]3O)[C@H]2C[C@@H]1O
inactive: outcome (NIH3T3) inactive [at 17.4 µM] | Potency (C33A) | Potency (CAOV3) | Potency (CASKI) | Potency (Es-2) | Potency (HeLa) | Potency (Hek293T) | Potency (JEG-3) | Potency (OV90) | Potency (PA-1) | Potency (SKOV3) | Potency (Tov-21-G) | Potency (Tov112D)

CCOC(=O)[C@H](CCc1ccccc1)N[C@@H](C)C(=O)N1C2CCCCC2C[C@H]1C(=O)O (stereo partly specified)
inactive: outcome (NIH3T3) | Potency (C33A) | Potency (CAOV3) | Potency (CASKI) | Potency (Es-2) | Potency (HeLa) | Potency (Hek293T) | Potency (JEG-3) | Potency (OV90) | Potency (PA-1) | Potency (SKOV3) | Potency (Tov-21-G) | Potency (Tov112D)

CC(=O)O[C@H]1[C@H](C)[C@@H](O)[C@H]2[C@@H]1C=C(C(=O)O)[C@H]1C[C@@H]3[C@H]([C@H]21)[C@H]1C(=O)O[C@@H]2CC[C@@]3(C)O[C@]1(O)[C@@H]2C
inactive: outcome (NIH3T3) inactive [at 17.4 µM] | Potency (C33A) | Potency (CAOV3) | Potency (CASKI) | Potency (Es-2) | Potency (HeLa) | Potency (Hek293T) | Potency (JEG-3) | Potency (OV90) | Potency (PA-1) | Potency (SKOV3) | Potency (Tov-21-G) | Potency (Tov112D)

O=C(O)c1cc(O)c2cccc(O)c2c1O[C@@H]1O[C@H](CO)[C@@H](O)[C@H](O)[C@H]1O
inactive: outcome (NIH3T3) | Potency (C33A) | Potency (CAOV3) | Potency (CASKI) | Potency (Es-2) | Potency (HeLa) | Potency (Hek293T) | Potency (JEG-3) | Potency (OV90) | Potency (PA-1) | Potency (SKOV3) | Potency (Tov-21-G) | Potency (Tov112D)

CC(C)(O)C1CC=C(C(=O)OCC2OC(Oc3c(O)cc(C(=O)O)cc3O)C(O)C(O)C2O)CC1 (stereo unspecified)
inactive: outcome (NIH3T3) inactive [at 17.4 µM] | Potency (C33A) | Potency (CAOV3) | Potency (CASKI) | Potency (Es-2) | Potency (HeLa) | Potency (Hek293T) | Potency (JEG-3) | Potency (OV90) | Potency (PA-1) | Potency (SKOV3) | Potency (Tov-21-G) | Potency (Tov112D)

CC(CCC1(O)OC2CC3C4CCC5CC(O[C@@H]6O[C@H](CO)[C@@H](O)[C@H](O)[C@H]6O[C@@H]6OC[C@@H](O)[C@H](O)[C@H]6O)C(O)CC5(C)C4CCC3(C)C2C1C)CO[C@@H]1O[C@H](CO)[C@@H](O)[C@H](O)[C@H]1O (stereo partly specified)
inactive: outcome (NIH3T3) inactive [at 9.27 µM] | activity change, negative = cytotoxicity (C33A) 4.8% [at 11.6 µM] | activity change, negative = cytotoxicity (CAOV3) 10.9% [at 11.6 µM] | activity change, negative = cytotoxicity (CASKI) 14.6% [at 11.6 µM] | activity change, negative = cytotoxicity (Es-2) -0.82% [at 11.6 µM] | activity change, negative = cytotoxicity (HeLa) -1.03% [at 11.6 µM] | activity change, negative = cytotoxicity (Hek293T) -3.21% [at 11.6 µM] | activity change, negative = cytotoxicity (JEG-3) 4.38% [at 11.6 µM] | activity change, negative = cytotoxicity (OV90) -1.54% [at 11.6 µM] | activity change, negative = cytotoxicity (PA-1) 17.2% [at 11.6 µM] | activity change, negative = cytotoxicity (SKOV3) 0% [at 11.6 µM] | activity change, negative = cytotoxicity (Tov-21-G) 0.148% [at 11.6 µM] | activity change, negative = cytotoxicity (Tov112D) 1.16% [at 11.6 µM]

CC(/C=C/C1(O)C(C)(C)CC(O)CC1(C)O)OC1OC(CO)C(O)C(O)C1O (stereo unspecified)
inactive: outcome (NIH3T3) inactive [at 17.4 µM] | Potency (C33A) | Potency (CAOV3) | Potency (CASKI) | Potency (Es-2) | Potency (HeLa) | Potency (Hek293T) | Potency (JEG-3) | Potency (OV90) | Potency (PA-1) | Potency (SKOV3) | Potency (Tov-21-G) | Potency (Tov112D)

CC(C)(O)C1=CCC23COC(C2)C(O)(C(=O)O)CCC13 (stereo unspecified)
inactive: outcome (NIH3T3) | Potency (C33A) | Potency (CAOV3) | Potency (CASKI) | Potency (Es-2) | Potency (HeLa) | Potency (Hek293T) | Potency (JEG-3) | Potency (OV90) | Potency (PA-1) | Potency (SKOV3) | Potency (Tov-21-G) | Potency (Tov112D)
